Results taken from ChEMBL document CHEMBL4513146, “CO-ADD screening of Karazin Kharkiv National University (Ukraine) compounds”.
Measured potencies and affinities stand elsewhere.

Experiments:
Staphylococcus aureus = conditions: Concentration 32 ug.mL-1;; ASSAY_TEST Inhibition of Bacterial Growth; detection method Absorption (OD600); MEDIA CAMHB; plate type 384well; NBS; CORNING #3640; time 18 hr
Escherichia coli = conditions: Concentration 32 ug.mL-1;; ASSAY_TEST Inhibition of Bacterial Growth; detection method Absorption (OD600); MEDIA CAMHB; plate type 384well; NBS; CORNING #3640; time 18 hr

Row | SMILES | Inhibition (Staphylococcus aureus) [%] | Inhibition (Escherichia coli) [%]
1 | Cc1ccccc1Cn1nc2c(=O)n(-c3cccc(Cl)c3C)ccn2c1=O | -10.1 | -10.57
2 | Cc1ccc(NC(=O)Cn2nc3cc(C)nc(Nc4ccc(F)c(C)c4)n3c2=O)cc1 | 11.03 | 0.27
3 | O=S(=O)(c1ccc2nncn2c1)N(Cc1cccc(Cl)c1)c1ccccc1 | 11.21 | -3.7
4 | Cc1ccc(NC(=O)Cn2nc3c(Oc4ccccc4)nccn3c2=O)c(Cl)c1 | 0.38 | -2.7
5 | COc1ccc(NC(=O)c2ccc3nn(CC(=O)N4CCN(c5ccccc5)CC4)c(=O)n3c2)cc1 | 2.28 | -9.19
6 | COC(=O)c1ccc(NC(=O)Cn2nc3c(Oc4ccccc4C)nccn3c2=O)cc1 | -13.52 | 1.22
7 | Cc1cc2nn(CC(=O)N3CCOCC3)c(=O)n2c(Nc2ccc(C)c(F)c2)n1 | 15.64 | -0.78
8 | O=C(NCc1ccccc1)c1ccc2nn(CC(=O)N3CCN(c4ccc(F)cc4)CC3)c(=O)n2c1 | 4.28 | -2.47
9 | Cc1ccc(NC(=O)Cn2nc3ccc(SC(C)C)nn3c2=O)cc1F | -3.37 | -1.63
10 | CC(C)c1nnc2c(=O)n(CC(=O)Nc3cccc(F)c3)c3ccccc3n12 | 22.23 | 3.96
11 | Cc1cccc(N(C)C(=O)Cn2nc3cc(C)nc(Nc4ccc(C)c(F)c4)n3c2=O)c1 | -15.22 | 0.9
12 | O=S(=O)(c1ccc2nncn2c1)N(Cc1cccc(F)c1)c1cc(F)cc(F)c1 | 0.07 | -4.91
